Measured values reported in PubChem BioAssay AID782 (Emory University Molecular Libraries Screening Center, 2007).
Out of some 220,000 compounds screened, about 800 (0.36%) were called active. What follows is part of a selection rich in actives, with near analogues and random picks from the rest. A number with no mark means an inactive call.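 How the source made its calls: active means inhibition above about 30% (limit read from the data); inactive means the rest.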

Molecular target: Eukaryotic translation initiation factor 4E (Mus musculus) + Eukaryotic translation initiation factor 4 gamma 1 (Homo sapiens) (UniProt P63073+Q04637)
Test: blockers of eIF4G binding by eIF4E – biochemical, uHTS, TR-FRET, eIF4GI fragment, primary screen (AID 782);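 further: 0% = full FRET control wells and 100% = background wells lacking eIF4GI fragment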
Conditions: TR-FRET eIF4E-eIF4GI(517-606) binding, 2 h; at 21.7 µM; hits give high values

Sequence of Eukaryotic translation initiation factor 4E (Mus musculus) + Eukaryotic translation initiation factor 4 gamma 1 (Homo sapiens) (P63073 whole entry, looked up, the tested form may be a part): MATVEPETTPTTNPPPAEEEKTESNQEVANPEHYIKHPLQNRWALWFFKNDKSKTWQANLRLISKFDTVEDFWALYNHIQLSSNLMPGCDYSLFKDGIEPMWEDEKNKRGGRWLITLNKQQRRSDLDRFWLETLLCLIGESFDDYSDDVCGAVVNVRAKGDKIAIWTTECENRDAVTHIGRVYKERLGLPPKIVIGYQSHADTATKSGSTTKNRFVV
Sequence of Eukaryotic translation initiation factor 4E (Mus musculus) + Eukaryotic translation initiation factor 4 gamma 1 (Homo sapiens) (Q04637 whole entry, looked up, the tested form may be a part): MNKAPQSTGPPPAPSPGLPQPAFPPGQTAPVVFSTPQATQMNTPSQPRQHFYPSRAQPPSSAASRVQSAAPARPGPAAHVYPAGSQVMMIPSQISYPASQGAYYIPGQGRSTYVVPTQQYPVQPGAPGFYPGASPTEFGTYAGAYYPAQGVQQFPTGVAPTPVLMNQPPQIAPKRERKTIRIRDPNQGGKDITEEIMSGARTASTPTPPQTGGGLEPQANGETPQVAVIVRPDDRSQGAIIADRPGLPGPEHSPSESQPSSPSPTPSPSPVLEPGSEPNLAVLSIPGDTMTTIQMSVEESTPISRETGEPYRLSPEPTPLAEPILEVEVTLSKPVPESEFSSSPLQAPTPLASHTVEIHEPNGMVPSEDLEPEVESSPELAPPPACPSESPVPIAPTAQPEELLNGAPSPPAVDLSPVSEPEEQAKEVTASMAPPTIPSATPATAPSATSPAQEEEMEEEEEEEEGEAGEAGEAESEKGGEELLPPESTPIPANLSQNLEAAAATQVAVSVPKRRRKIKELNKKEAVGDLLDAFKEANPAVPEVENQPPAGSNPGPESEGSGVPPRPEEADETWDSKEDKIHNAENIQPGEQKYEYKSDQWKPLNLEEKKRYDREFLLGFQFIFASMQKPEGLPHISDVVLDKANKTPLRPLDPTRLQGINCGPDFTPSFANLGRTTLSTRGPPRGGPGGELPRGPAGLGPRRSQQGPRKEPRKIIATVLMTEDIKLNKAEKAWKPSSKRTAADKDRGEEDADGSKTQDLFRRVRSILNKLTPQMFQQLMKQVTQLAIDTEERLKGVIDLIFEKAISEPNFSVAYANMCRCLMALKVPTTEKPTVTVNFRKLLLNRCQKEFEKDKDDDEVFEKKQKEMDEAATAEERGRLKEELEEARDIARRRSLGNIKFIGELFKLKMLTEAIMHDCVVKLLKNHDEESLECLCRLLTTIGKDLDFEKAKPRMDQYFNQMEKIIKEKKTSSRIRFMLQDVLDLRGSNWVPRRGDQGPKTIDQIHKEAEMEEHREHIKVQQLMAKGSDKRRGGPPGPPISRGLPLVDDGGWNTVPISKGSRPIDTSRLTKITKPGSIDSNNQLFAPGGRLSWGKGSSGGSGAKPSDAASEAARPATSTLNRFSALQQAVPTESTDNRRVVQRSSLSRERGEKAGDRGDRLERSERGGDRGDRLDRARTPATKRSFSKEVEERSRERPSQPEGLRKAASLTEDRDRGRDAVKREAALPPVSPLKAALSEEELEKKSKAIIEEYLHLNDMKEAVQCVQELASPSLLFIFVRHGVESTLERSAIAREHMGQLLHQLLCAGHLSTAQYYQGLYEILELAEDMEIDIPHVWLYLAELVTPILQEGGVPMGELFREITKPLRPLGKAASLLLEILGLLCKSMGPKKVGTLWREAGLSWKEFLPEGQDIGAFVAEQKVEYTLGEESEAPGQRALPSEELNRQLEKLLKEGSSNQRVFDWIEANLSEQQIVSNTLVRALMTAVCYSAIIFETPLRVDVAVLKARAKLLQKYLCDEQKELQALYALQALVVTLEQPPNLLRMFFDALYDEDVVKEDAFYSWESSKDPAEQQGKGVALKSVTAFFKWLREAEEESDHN

Going from `O=C(COc1cccc2ccccc12)Nc1cc(S(=O)(=O)N2CCOCC2)ccc1N1CCOCC1` to `COc1ccc(NC(=O)c2oc3ccc(S(=O)(=O)N4CCOCC4)cc3c2C)cc1`, the inhibition falls from -0.21% to -0.4%.

First: CCn1c(=O)c([N+](=O)[O-])c(NCc2ccc3c(c2)OCO3)c2ccccc21
Second: O=[N+]([O-])c1cccc(-c2nnc3c4ccccc4c4ccccc4n23)c1
The inhibition of the first is lower: -2.34% for the first, 13.6% for the second.

First: CCOc1ccc(-n2cnc3c(=O)[nH]c(N)nc32)cc1
Second: Cc1ccc(OCc2n[nH]c(=S)n2-c2ccc(C)cc2)cc1
The inhibition of the first is lower: -1.7% for the first, 0.42% for the second.

First: CCC(C)(C)NC(=O)CN(C(=O)C(=O)Nc1ccc2c(c1)OCCO2)C(C)(C)CC
Second: CC(C)(C)NC(=O)NC(=O)COC(=O)Cc1c(F)cccc1Cl
The inhibition of the first is higher: 1.1% for the first, 0.46% for the second.

Going from `O=C(Nc1ccccc1C(F)(F)F)N1CCCC1c1cccnc1` (stereo not drawn) to `COc1ccc(CNC(=O)C2CC(c3ccc(C(F)(F)F)cc3)=NO2)cc1` (stereo not drawn), the inhibition rises from 0.48% to 0.84%.

Going from `COc1cc2c(cc1OC)CC1(CCCCC1)N=C2` to `CCOC(=O)C1=NN(c2ccc(Cl)cc2)/C(=C/C2=NCCc3cc(OC)c(OC)cc32)S1`, the inhibition rises from -2.07% to 2.69%.

First: CC1(C)CC(N(Cc2ccccc2)C(=O)Cc2ccccc2)CCO1 (stereo not drawn)
Second: O=C(Cc1ccccc1)NCC1OCCc2ccccc21 (stereo not drawn)
The inhibition of the first is higher: 1.78% for the first, -5.93% for the second.

Going from `CCc1ccc(N(CC(=O)Nc2sc3c(c2C(=O)OC)CCCC3)S(C)(=O)=O)cc1` to `CCc1ccc(NC(=O)CC2C(=O)NCCN2C(=S)Nc2ccccc2)cc1` (stereo not drawn), the inhibition rises from 1.86% to 2.38%.

Compared with `Cc1cc(C)cc(NC(=O)COC(=O)c2cc(C)oc2C)c1`, `Cc1cc(C)c2c(c1)cc(C)c1nnc(SCC(=O)Nc3cc(C)on3)n12` is higher in inhibition: -0.87% for the first, 0.38% for the second.

Going from `CCn1c(SCC(=O)N/N=C/c2ccccc2OCC(=O)O)nnc1-c1ccc(C(C)(C)C)cc1` to `CCCn1c(SCC(=O)Nc2cccc(C(=O)OCC)c2)nnc1-c1ccoc1C`, the inhibition falls from -4.63% to -5.54%.

First: CC(C)(C)CN1C(=O)C(=O)NC[C@H]1Cc1cccc2ccccc12
Second: O=C(Nc1ccc(Br)cc1)C1CCC(=O)N1Cc1ccccc1Cl (stereo not drawn)
The inhibition of the first is lower: 3.22% for the first, 7% for the second.

Compared with `C/C=C/C(=O)Nc1nnc(C(C)C)s1`, `CCc1nnc(NC(=O)Cc2cccs2)s1` is higher in inhibition: -1.19% for the first, 28.2% for the second.

First: O=C1c2cccc(OCC(=O)N3N=C(c4cccs4)CC3c3ccc(F)cc3)c2CCN1Cc1ccccc1 (stereo not drawn)
Second: O=C1c2ccccc2C(O)N1Cc1ccccc1 (stereo not drawn)
The inhibition of the first is higher: 11.7% for the first, -4.18% for the second.

First: CN=C1C=C/C(=N/N=c2\ccn(O)cc2C)C=C1C
Second: Cc1cc(C)n(-c2nnc(N3CCN(c4ccccc4)CC3)nn2)n1
The inhibition of the first is higher: 3.23% for the first, 1.58% for the second.

Compared with `Brc1ccc(-c2noc(-c3ccccc3)n2)o1`, `Cc1ccc(NC(=O)Nc2cc(-c3ccccc3)nn2C)cc1Cl` is lower in inhibition: 3.6% for the first, 1.28% for the second.

Going from `COC(=O)c1cc(NC(=O)c2cc(C(C)(C)C)nn2Cc2cccc(C)c2)ccc1N1CCOCC1` to `COc1ccc(/C=C/C(=O)Nc2ccc(C)cc2)cc1S(=O)(=O)N1CCOCC1`, the inhibition falls from -1.37% to -7.24%.

First: CC(C)CNc1ncnc2c1cnn2Cc1ccc(Cl)cc1
Second: CN(C(=O)Nc1ccc(Cl)cc1)n1cnc2ccccc2c1=O
The inhibition of the first is higher: -0.57% for the first, -1.03% for the second.

Compared with `COc1ccccc1-n1ccnc1SCC(=O)NC(C)(C)C`, `COc1ccccc1NC(=O)CSc1nc2sc(C)c(C)c2c(=O)n1Cc1ccco1` is lower in inhibition: -3.84% for the first, -13.8% for the second.

Going from `O=C(NCc1ccccn1)c1ccc2nc(-c3ccco3)c(-c3ccco3)nc2c1` to `CCCn1nc2cc(C(=O)NCc3ccccc3)ccc2c1OCC`, the inhibition rises from 2.59% to 5.83%.

First: COc1ccc(NC(=O)Nc2ccc3nc(C)c(C)nc3c2)cc1
Second: COc1ccc(-n2c(C)cc(C(=O)CN3C(=O)NC4(CCc5ccccc54)C3=O)c2C)cc1 (stereo not drawn)
The inhibition of the first is higher: 3.88% for the first, -11% for the second.

First: CC(Sc1nnnn1C)C(=O)NC(=O)NC1CCCCC1 (stereo not drawn)
Second: CCCCNC(=O)N1CCN(S(C)(=O)=O)CC1
The inhibition of the first is higher: 3.38% for the first, 2.45% for the second.

First: CC1=CC2=NC(=O)/C(=C/c3coc4ccccc4c3=O)C(=N)N2O1
Second: CCOC(=O)c1cnc2[nH]c3ccccc3n2c1=O
The inhibition of the first is lower: -3.42% for the first, 13.5% for the second.

Going from `CC(Nc1nc(N2CCN(CCO)CC2)nc2ccccc12)c1ccccc1` (stereo not drawn) to `CCN1CCN(C(c2cccnc2)c2cc(Cl)c3cccnc3c2O)CC1` (stereo not drawn), the inhibition rises from 1.5% to 15.4%.

First: Cn1c(CNC(=O)c2ccccc2F)nnc1SCc1ccc(F)cc1
Second: O=C1C(Cc2ccc(O)cc2)NC(=S)N1Cc1ccccc1 (stereo not drawn)
The inhibition of the first is higher: 15.6% for the first, 4.64% for the second.

Compared with `Cc1ccc(S(=O)(=O)NC(=O)N2CCCN(Cc3ccc(F)cc3)CC2)cc1`, `O=S(=O)(c1ccc(Cl)cc1)N1CCCN(c2ccc(C(F)(F)F)cn2)CC1` is higher in inhibition: 0.62% for the first, 2.55% for the second.

Compared with `C=C1C2C[C@H](O)C(C)(C)[C@@]2(O)[C@H](O)C[C@]23C[C@@](C)(O)[C@H](CC[C@H]12)[C@H]3O` (stereo partly drawn), `C=C(C)C(=O)O[C@H]1C/C(C)=C\C(=O)/C=C(\C)[C@H](O)[C@@H]2OC(=O)C(=C)[C@@H]21` is higher in inhibition: -4.67% for the first, 2.79% for the second.

Going from `CSc1nnnn1-c1c(C)cc(C)cc1C` to `Cc1ccc(C)c(SCc2nc3sc(C(=O)O)c(C)c3c(=O)[nH]2)c1`, the inhibition falls from -8.98% to -9.58%.

Going from `CC(C)=C(NC(=O)c1ccccc1)C(=O)N/N=C(\C)c1ccccc1O` to `CC(=O)Nc1cccc(/C(C)=N/NC(=O)c2c(-c3ccccc3Cl)noc2C)c1`, the inhibition falls from 2.96% to 1.91%.

Compared with `Cc1c(Cl)cccc1NC(=O)CC1SC(=NCC2CCCO2)NC1=O` (stereo not drawn), `O=C(Cc1cccs1)Nc1nnc(C2CC2)s1` is lower in inhibition: 1.68% for the first, -4.66% for the second.

Compared with `Cc1ccc(Nc2nc(N)nc(CSc3nnc(C)s3)n2)cc1`, `Oc1ccc(-c2nnc(Nc3ccccc3)c3ccccc23)cc1` is lower in inhibition: 3.78% for the first, -1.27% for the second.

First: COc1ccc(-c2nn(-c3ccccc3)cc2/C=C\C(=O)N2CCOCC2)cc1[N+](=O)[O-]
Second: O=C(CSC(=S)N1CCOCC1)c1ccccc1
The inhibition of the first is lower: 1.3% for the first, 9.18% for the second.

First: Cc1ccc(S(=O)(=O)N2CCN(S(=O)(=O)N3CCOCC3)CC2)cc1
Second: Oc1c(C(c2ccccn2)N2CCOCC2)ccc2cccnc12 (stereo not drawn)
The inhibition of the first is lower: 0.52% for the first, 5.26% for the second.

First: CCOC(=O)CNC(=O)/C(=C\c1ccc(F)cc1)NC(=O)c1ccccc1
Second: O=C(NC(Cc1c[nH]c2ccccc12)C(=O)O)/C(=C/c1ccco1)NC(=O)c1ccccc1 (stereo not drawn)
The inhibition of the first is lower: 0.01% for the first, 1.5% for the second.

Going from `COc1ccc(OCC(O)CNCCNc2nccc(C(F)(F)F)n2)cc1` (stereo not drawn) to `COCc1cc(=O)[nH]c(-c2ccc(C(F)(F)F)cc2)n1`, the inhibition falls from -1.2% to -4.61%.

Compared with `O=C(Nc1ccc(-c2csc(Nc3cccc(C(F)(F)F)c3)n2)cc1)c1cccc(C(F)(F)F)c1`, `O=C(NNS(=O)(=O)c1ccccc1C(F)(F)F)c1cc2ncc(C(F)(F)F)cc2s1` is higher in inhibition: -4.77% for the first, 9.76% for the second.

Compared with `COc1cc(C(=O)OCc2ccc([N+](=O)[O-])cc2)cc(OC)c1OC`, `CC(C)(C)NC(=O)Cn1cnc2cc([N+](=O)[O-])ccc2c1=O` is higher in inhibition: -2.12% for the first, 6.94% for the second.

First: Cn1c(S(=O)(=O)O)nc2ccccc21
Second: CCn1c(NC(=O)c2nn(C)cc2Br)nc2ccccc21
The inhibition of the first is higher: 3.14% for the first, 2.02% for the second.

Compared with `CCOC1CS(=O)(=O)CC1OCC` (stereo not drawn), `CCN(Cc1ccccc1)C(=O)CN1C(=S)NC(C)(C)CC1C` (stereo not drawn) is lower in inhibition: -1.77% for the first, -8.44% for the second.

First: CCNC(=S)N1CCN(CCN=CC2=C(O)CC(C)(C)CC2=O)CC1
Second: COc1ccc(N2CCN(C(=O)/C(C#N)=C/c3ccccc3)CC2)cc1
The inhibition of the first is higher: 2.72% for the first, 1.4% for the second.

First: Cc1nn(CC(=O)N/N=C/c2ccc(F)cc2)c(C)c1[N+](=O)[O-]
Second: O=C(Cn1cnc2c(cnn2-c2ccccc2)c1=O)NCc1ccccc1
The inhibition of the first is higher: 10.1% for the first, -7.03% for the second.

First: CC(C)N(C(=O)c1ccc(-c2ccccc2F)cc1)C(C)C
Second: CCC(C)(C)NC(=O)/C=C/c1cc(OC)c(OC)c(S(=O)(=O)N2CCc3ccccc32)c1
The inhibition of the first is higher: 6.78% for the first, -2.6% for the second.

Compared with `COC(=O)c1sc2[nH]c(=S)n(N)c(=O)c2c1C`, `Cc1c(CN2CCC(CO)(CCOc3ccccc3)CC2)[nH]c2ccc(Cl)cc12` is higher in inhibition: -5.75% for the first, 3.73% for the second.

With `COCCNC(=O)Nc1ccc2nc(-c3ccco3)c(-c3ccco3)nc2c1` the inhibition was 53.1% (active).
For `O=c1[nH]c2ccccc2n2c(-c3ccccc3)nnc12`, the inhibition was 52.5% [fluorescence artefact?] (active).
`Cc1noc(C)c1CSc1nc2cc(S(=O)(=O)N3CCOCC3)ccc2o1` was tested, and the inhibition was 38.2% (active).
For `Cc1ccc(-c2nc(SCC(=O)Nc3ccccc3OC(F)F)c3c(C)c(C(=O)O)sc3n2)cc1`, the inhibition was 34.5% (active).
In the case of `O=C1c2ccccc2C(O)N1Cc1ccccc1Cl` (stereo not drawn), the inhibition is reported as 43.6% (active).
`CCOC(=O)N1CCN(C(c2cccnc2)c2ccc3cccnc3c2O)CC1` (stereo not drawn) was tested, and the inhibition was 41.4% [fluorescence artefact?] (active).
For `COc1ccc(Cc2nnc(NC(=O)Cc3cccs3)s2)cc1`, the inhibition was 30.8% (active).
For `O=C(Cn1cnc2cc([N+](=O)[O-])ccc2c1=O)NC(=O)NCc1ccccc1`, the inhibition was 90.5% (active).
In the case of `Cc1ccc(C)c2c1cc(C)c1nnc(SCC(=O)Nc3cccc(C(=O)O)c3)n12`, the inhibition is reported as 92.4% (active).
